Source: PubChem BioAssay
MCF10A rereplic = induces DNA re-replication in MCF 10a normal breast cells; MCF 10A DNA re-replication, Hoechst nuclear intensity, 48 h; 350,000 compounds, 2.9% hits; Potency, µM (top dose mostly 46.1 µM), for the others: at the top dose activity, positive = re-replication, hits mostly activators; note: % of control where 0% means no effect; nearly all actives have a fitted effect of over 50% in size
HT1080 IDH1KD tx = HT-1080 IDH1 knockdown cell toxicity (counter line). HT-1080 IDH1 knockdown viability, ATP luminescence, 48 h. AID 686971. Potency, µM (series often up to 46.1 µM), for the others: top-dose activity, negative = toxicity, actives largely listed as cytotoxic. 360,000 compounds, 2% hits;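 note: 0% = DMSO wells and -100% = cell-free medium wells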
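Luminescent ATP read-out (CellTiter-Glo, 10 min at room temperature) after 48 h compound exposure at 37 °C gave viability of IDH1-knockdown HT-1080 cells. Activity was normalised to DMSO and cell-free wells, then fitted as concentration-response curves.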
SW480 rerep = DNA re-replication induction in SW480 cells; SW480 DNA re-replication, Hoechst DNA content imaging, 48 h; Potency, µM (highest dose often 46.1 µM), for the others: at the top dose re-replication activation, actives largely listed as activators; 340,000 compounds, 1.8% hits; AID 624297; note: % of control where 0% means no effect; nearly all actives have a fitted effect of over 55% in size
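Image-based DNA-content assay: after two days of treatment, nuclei were labelled with the DNA dye Hoechst and imaged, and hits were compounds raising the count of nuclei showing high fluorescence intensity.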
HT1080-NT tox = kills 2HG-producing HT-1080-NT fibrosarcoma cells | HT-1080-NT fibrosarcoma viability, CellTiter-Glo ATP luminescence, 48 h | Potency, µM (series often up to 46.1 µM), for inactives: at the highest dose activity, negative = less viability, hits mostly cytotoxic | 360,000 compounds, 1.6% hits | AID 686970;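 note: NT is the 2HG producing partner of a matched IDH1 knockdown line; 0% = DMSO-treated cells and -100% = media-only wells without cells; nearly all actives have a fitted effect of over 55% in size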
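Compounds were tested in concentration-response format on HT-1080-NT cells for 48 hours at 37 degrees C. Cell viability came from CellTiter-Glo luminescence; curves were classified by r2, response magnitude and activity.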
KB-V1 MDR tox = kills drug-selected multidrug resistant KB-V1 cells. KB-V1 MDR cells viability, CellTiter-Glo, 72 h. 400,000 compounds, 3.4% hits. Potency, µM (doses to about 46.1 µM), actives largely listed as cytotoxic; note: % is set by controls: 0 for no effect and ±100 for the full control effect; nearly all actives have a fitted effect of over 60% in size
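KB-V1 cells (P-gp-expressing MDR subline of KB-3-1) in phenol-red-free DMEM with 10% FBS were exposed to library compounds over a concentration series for 72 h at 37 degrees C. Viability read by CellTiter-Glo luminescence; concentration-effect curves fitted after normalization.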
KB-3-1 tox = kills parental KB-3-1 adenocarcinoma cells | KB-3-1 viability, CellTiter-Glo ATP luminescence, 72 h | Potency, µM (doses to about 46.1 µM), hits mostly cytotoxic | 400,000 compounds, 1.4% hits; note: % is set by controls: 0 for no effect and ±100 for the full control effect; nearly all actives have a fitted effect of over 60% in size
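Cells are dispensed, compounds pinned in, plates held at 37 °C for 72 h, then CellTiter-Glo is added and luminescence read after 10 minutes. Cell line: parental KB-3-1 in phenol-red-free DMEM, 10% FBS.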
An asterisk follows results filed as active; i = inactive; ? = inconclusive; nt = no result given; [ ] = remark or other dose. An excerpt weighted towards active compounds, which were near 8% of everything screened. Calls come from the whole dose curve; as a rule, active = well fitted curve in the direction sought with a large enough effect; inconclusive = small, poorly fitted or top-dose-only effect, or another doubt; inactive = no such curve, though single readings can be large; an effect the other way counts as inactive or inconclusive. Potency is the fitted concentration of half-maximal effect.

SMILES | MCF10A rereplic | HT1080 IDH1KD tx | SW480 rerep | HT1080-NT tox | KB-V1 MDR tox | KB-3-1 tox
COc1ccc2c(c1)[nH]c1c(=O)n(Cc3ccco3)cnc12 | -0.2% | ? | -7.8% | ? | 14.6µM* | ?
Cc1c(CN(C)C)c2c(n1Cc1ccccc1)C(=O)c1ccccc1-2 | 4.3% | 16.4µM* | 0.2% | 23.1µM* | ? | ?
CN(C(=O)CSc1nc2ccc(NC(=O)c3cccs3)cc2s1)c1ccccc1 | nt | nt | nt | nt | ? | i
COc1ccc(C2CC(=O)c3c(O)cc(O)cc3O2)cc1O (stereo not drawn) | -6.1% | 14.8% | -2.3% | 0.0% | i | i
CN(C)CCCNC(=S)NCCNc1nc2cc3c(cc2cc1C#N)OCO3 | 20.6µM* | -3.7% | 14.6µM* | -0.5% | i | i
Cc1cccc(-n2ncc(C(=O)N3CCN(Cc4ccccc4)CC3)c2C2CCN(C(=O)OC(C)(C)C)CC2)c1 | nt | nt | nt | nt | i | i
O=C(NCCc1ccc2c(c1)OCCO2)c1cc(F)cc(F)c1 | 0.3% | -19.1% | 3.7% | -23.4% | 11.6µM* | ?
CNC(=O)c1ccc(Nc2nnc(-c3ccc(C)c(S(=O)(=O)N4CCOCC4)c3)c3ccccc23)cc1 | nt | nt | nt | nt | i | i
COC(=O)c1ccc(NC(=O)c2nc(S(=O)(=O)Cc3cccc(C)c3)ncc2Cl)cc1 | 10.6% | 20.6µM* | ? | 11.6µM* | 9.2µM* | 14.6µM*
COc1ccc2oc(=O)c(C(=O)N3CCN(c4ccc(C)cc4)CC3)cc2c1 | nt | nt | nt | nt | i | i
CC(=O)/C(=N/Nc1ccccc1)N1CCOCC1 | 21.7% | -16.1% | -9.5% | 5.01µM* | i | i
O=C(CSc1nc(C2CCCCC2)n(-c2ccccc2)n1)NCC(F)(F)F | 18.1% | 5.2% | 5.6% | 2.9% | 8.2µM* | i
COc1ccc(C(=O)NCCc2sc(-c3cccc(F)c3)nc2C)cc1 | nt | nt | nt | nt | i | i
CC1CC(C)CN(CCCNC(=O)c2cc3c(s2)-c2ccccc2OC3)C1 (stereo not drawn) | ? | 18.4µM* | 78.2% | 18.4µM* | i | ?
Cc1ccc(C2=NN(C(=O)c3ccccc3F)C(c3ccccc3F)C2)cc1 (stereo not drawn) | ? | 13µM* | ? | 13µM* | ? | ?
O=C(NCc1ccncc1)C(=O)Nc1nc(C23CC4CC(CC(C4)C2)C3)cs1 | ? | -7.9% | 7.0% | -0.2% | i | i
O=c1[nH]c(SCc2c(F)cccc2Cl)nc2c1CCC2 | nt | nt | nt | nt | i | i
O=C(CN(Cc1ccccc1)S(=O)(=O)c1ccccc1)N/N=C/c1ccc([N+](=O)[O-])cc1 | 1.0% | -29.8% | ? | -27.1% | 2.06µM* | i
Cc1csc(NC(=S)NC(=O)c2ccccc2)n1 | -7.0% | -8.8% | -6.3% | 7.1% | i | i
CCc1ncc(CN2CCCC(C(=O)Nc3cccc(-c4ccc(F)cc4)c3)C2)cn1 (stereo not drawn) | 12.6% | -1.4% | 10.1% | -11.5% | ? | i
COc1cccc(CNc2ncnc3ccc(-c4c(C)noc4C)cc23)c1 | ? | nt | -21.6% | nt | ? | i
CC(C)c1nc2ccccc2n1CC(O)COC1CCCCC1 (stereo not drawn) | 1.6% | 0.1% | 0.0% | 1.3% | ? | i
COc1cc([C@@H]2C[C@H]3CN(c4ccccc4)C(=O)[C@]34CCCN24)cc(OC)c1OC | 18.4µM* | -15.6% | -2.7% | 8.6% | i | ?
Cc1cc([N+](=O)[O-])ccc1NCc1cccc2ccccc12 | -0.2% | -0.8% | 2.4% | ? | 13µM* | i
Cc1ccc(C2CC2c2n[nH]c(=S)n2-c2ccc(Cl)cc2)cc1 (stereo not drawn) | 90.6% | ? | 3.0% | -21.2% | 16.4µM* | ?
SMILES | MCF10A rereplic | HT1080 IDH1KD tx | SW480 rerep | HT1080-NT tox | KB-V1 MDR tox | KB-3-1 tox
Cc1noc(C)c1CSCC(=O)N(C)CC(=O)Nc1ccc(Cl)c(C(F)(F)F)c1 | 27.1% | -0.2% | -245.2% | -14.0% | i | i
O=[N+]([O-])c1ccc(N2CCN(c3ccccc3Cl)CC2)cn1 | 1.2% | -4.2% | 15.1% | 1.2% | ? | 5.17µM*
CCOC(=O)N1CCC(NC(=O)c2ccc3c(c2)N(Cc2ccc(Cl)cc2)C(=O)c2ccccc2S3(=O)=O)CC1 | nt | nt | nt | nt | i | i
CN(C)CCCn1c(-c2ccccc2)nc(=S)c2c1CCCC2 | -181.0%[0.0737 µM] | 13.2% | 3.26µM* | -5.0% | i | i
Cc1ccccc1Cn1c(=N)n(CC(O)c2ccco2)c2ccccc21 (stereo not drawn) | 26.3% | ? | 10.0% | ? | ? | i
COc1ccccc1C(=O)Nc1ccc2c(c1)OCO2 | -7.0% | -23.6% | -7.6% | -7.1% | i | i
O=c1c2ccccc2nc(/C=C/c2ccc([N+](=O)[O-])cc2)n1CCCO | 15.3% | -10.7% | 2.6% | 1.5% | 20.6µM* | ?
COC(=O)Nc1ccc(S(=O)(=O)N2CCN(C)CC2)cc1 | -6.5% | 15.0% | -3.2% | 17.1% | i | i
COc1ccc(CSC(=S)NNc2ccccc2)cc1 | nt | 13µM* | nt | ? | i | ?
CCOC(=O)c1c(C)c(C(=O)O)n(C)c1C | 4.8% | 9.8% | 0.2% | 0.1% | i | i
O=C(CSc1nc(=O)n(Cc2ccncc2)c2c1CCC2)Nc1ccccc1 | nt | nt | nt | nt | i | i
Oc1c(C(c2ccccn2)N2CCCCC2)cc(Cl)c2cccnc12 (stereo not drawn) | 20.6µM* | 16.4µM* | ? | 14.6µM* | ? | ?
COc1ccc(Cl)cc1NC(=O)CN(C)C(=O)c1cc2c(s1)CCCC2 | ? | -20.2% | 18.4µM* | -8.0% | 13µM* | ?
Cc1ccc(S(=O)(=O)c2nnn(CC(=O)Nc3ccccc3C)c2N)cc1 | nt | nt | nt | nt | ? | 16.4µM*
CC(C)n1c(NCc2ccccc2O)nc2ccccc21 | -1.3% | -7.1% | 2.6% | 1.1% | i | i
COCCCNc1oc(-c2ccc(COc3ccccc3C)o2)nc1C#N | nt | nt | nt | nt | i | i
COc1cc(C(=O)NCCC(C)C)ccc1OCc1ccc(Cl)cc1Cl | ? | -5.8% | -1.6% | -6.1% | 14.6µM* | ?
CN(c1ccccc1)S(=O)(=O)c1cccc(NC(=O)CSc2nncs2)c1 | -4.6% | -10.0% | ? | -7.0% | 4.11µM* | ?
CCc1ccc(C2=C(C)C(N3CCC(C(=O)Nc4ccc(F)cc4)CC3)=NS2(=O)=O)cc1 | nt | nt | nt | nt | i | i
CCC(C)Sc1oc(-c2ccco2)nc1S(=O)(=O)c1ccc(Cl)cc1 (stereo not drawn) | nt | nt | nt | nt | i | i
COc1ccc(Cl)cc1NC(=O)CN(C)CC(=O)N1CC(=O)Nc2ccccc21 | ? | -11.4% | 5.7% | -14.3% | i | i
